Screen size: about 340,000 compounds; about 1,000 (0.29%) were called active. No stated cut-off is given here; in the data, inconclusive means inhibition above about 29% without an active follow-up result; inactive means below that. The list is a sample of the results. Measured potencies and affinities stand elsewhere.
Molecular target: Genome polyprotein (Dengue virus type 2 (strain 16681-PDK53)) (UniProt P29991)
Experiment: Dengue-2 NS5 methyltransferase inhibitors, primary screen, biochemical, confirmation dose response (AID 588689)
Conditions: Dengue-2 NS5 methyltransferase capping enzyme assay, at 25 µM, stronger effect = higher value
[1] = measured here: pilot screen replicate inhibition

SMILES: CCOc1ccc(OCC)c(S(=O)(=O)n2cnc(C)c2)c1
- inhibition: 4.27% (inactive)

SMILES: CC(C)N1CCc2c(sc(NC(=O)c3ccco3)c2C(N)=O)C1
- inhibition: -17.8% (inactive)

SMILES: O=C(NN=C1CCN(Cc2ccccc2)CC1)c1ccccc1
- inhibition: -11% (inactive)

SMILES: CSc1nc(N)nc2c1ncn2CC(=O)NCCCc1ccccc1
- inhibition: -9.58% (inactive)
- inhibition [1]: -1.21%

SMILES: Cc1cc(O)c(C(C)C)cc1N=Cc1ccccc1O
- inhibition: 73.5% (inactive)

SMILES: Cc1cc(O)c(C(C)C)cc1N=Cc1cc([N+](=O)[O-])ccc1O
- inhibition: 73.1% (inactive)

SMILES: CN(C(=O)c1cc(C(=O)N(C)c2ccccc2)cc([N+](=O)[O-])c1)c1ccccc1
- inhibition: -8.48% (inactive)

SMILES: Cc1ccc(C(=O)c2coc3cc([N+](=O)[O-])c(O)c([N+](=O)[O-])c23)cc1
- inhibition: 8.29% (inactive)

SMILES: Cc1oc2ccc(O)cc2c1C(=O)c1ccc(Br)cc1
- inhibition: 1.53% (inactive)

SMILES: COc1ccc(OC)c(C(=O)c2c(C)oc3cc([N+](=O)[O-])c(O)c([N+](=O)[O-])c23)c1
- inhibition: 25.1% (inactive)

SMILES: Cc1oc2ccc(O)cc2c1C(=O)c1ccc([N+](=O)[O-])cc1
- inhibition: -2.6% (inactive)

SMILES: CCc1ccc(NC(=O)Cn2ncc3c4ccccc4n(C)c3c2=O)cc1
- inhibition: -6.09% (inactive)

SMILES: CCCOc1ccc(C(=O)CCC(=O)Nc2ccc(N3CCN(C)CC3)cc2)cc1
- inhibition: -15.3% (inactive)

SMILES: COC(=O)c1c(NC(=O)/C=C/C(=O)O)sc(C)c1-c1ccc(C)cc1
- inhibition: -1.47% (inactive)

SMILES: CCOC(=O)c1c(NC(=O)/C=C/C(=O)O)sc(C)c1-c1ccc(F)cc1
- inhibition: 23.7% (inactive)

SMILES: Cc1sc(NC(=O)/C=C/C(=O)O)c(C(N)=O)c1-c1ccc(C(C)(C)C)cc1
- inhibition: 15.2% (inactive)

SMILES: CCOC(=O)c1c(C)nn(-c2ccc(NC(=O)/C=C/C(=O)O)cc2)c1C
- inhibition: -3.06% (inactive)

SMILES: COC(=O)c1c(NC(=O)/C=C/C(=O)O)sc(C)c1-c1ccc(C)c(C)c1
- inhibition: 18.9% (inactive)

SMILES: CCOC(=O)c1c(NC(=O)/C=C\C(=O)O)sc(C)c1-c1ccccc1
- inhibition: -5.1% (inactive)

SMILES: CCc1c(C)sc(NC(=O)/C=C/C(=O)O)c1C(N)=O
- inhibition: -7.73% (inactive)

SMILES: COC(=O)c1c(NC(=O)/C=C/C(=O)O)sc(Cc2ccccc2)c1C
- inhibition: 8.38% (inactive)

SMILES: NC(=O)C1(N2CCCCC2)CCN(C2CC(=O)N(Cc3cccs3)C2=O)CC1 (stereo unspecified)
- inhibition: -7.74% (inactive)

SMILES: O=C(N/N=C/c1ccccc1O)C(=O)Nc1ccccn1
- inhibition: -0.76% (inactive)

SMILES: CCCn1c(SCc2cc(=O)[nH]c3ccccc23)nc2c1c(=O)n(C)c(=O)n2C
- inhibition: -2.04% (inactive)
- inhibition [1]: -0.155%

SMILES: Cc1ccccc1Cn1c(CN2CCN(C(=O)c3ccco3)CC2)nc2c1c(=O)n(C)c(=O)n2C
- inhibition: -5.56% (inactive)

SMILES: CCc1ccc(NS(=O)(=O)c2ccc3oc(=O)ccc3c2)cc1
- inhibition: 1.32% (inactive)
- inhibition [1]: 1.83%

SMILES: O=C(NCc1ccccc1)c1cccc(S(=O)(=O)NCc2ccccc2)c1
- inhibition: -6.73% (inactive)

SMILES: O=C(Nc1ccc(C(F)(F)F)cc1)C1CCCCN1S(=O)(=O)c1ccccc1 (stereo unspecified)
- inhibition: -9.59% (inactive)

SMILES: COc1ccc(-n2nc(C(=O)NCC(=O)N(C)Cc3ccccc3)c3ccccc3c2=O)cc1
- inhibition: -2.44% (inactive)

SMILES: O=C1C(Cl)=C(N2CCCCC2)C(=O)N1c1ccccc1Cl
- inhibition: 16.1% (inactive)

SMILES: Cc1ccccc1N1C(=O)C(Cl)=C(N2CCN(c3ccccc3)CC2)C1=O
- inhibition: -3.27% (inactive)

SMILES: O=C1C(Cl)=C(N2CCCCCC2)C(=O)N1c1ccccc1Cl
- inhibition: 8.59% (inactive)

SMILES: Cc1ccccc1N1C(=O)C(Cl)=C(N2CCCCCC2)C1=O
- inhibition: -0.78% (inactive)

SMILES: CCc1ccccc1N1C(=O)c2cccc3c(N4CCOCC4)c([N+](=O)[O-])cc(c23)C1=O
- inhibition: -4.86% (inactive)

SMILES: CC1=CC(C)(C)C(C(=O)O)C(C(=O)O)C1 (stereo unspecified)
- inhibition: -2.42% (inactive)

SMILES: CCOC(=O)/C(C#N)=C1/C=C(C)c2ccccc2N1
- inhibition: -9.35% (inactive)

SMILES: O=C(O)COc1ccc2c(c1)O/C(=C\c1cccs1)C2=O
- inhibition: -8.5% (inactive)

SMILES: O=C(CSc1nncn1-c1ccccc1)N1CCCC1
- inhibition: -4.17% (inactive)

SMILES: CCc1ccc(NC(=O)C2CCCN(S(=O)(=O)c3ccc4c(c3)CCCN4C(C)=O)C2)cc1 (stereo unspecified)
- inhibition: 2.65% (inactive)

SMILES: CC(C)C(O)P(=O)(OCc1ccccc1)c1ccc(N(C)C)cc1 (stereo unspecified)
- inhibition: 1.35% (inactive)
- inhibition [1]: -3.66%

SMILES: CCOC(=O)C1CCCN1C(=O)c1ccc(OC)c(Br)c1 (stereo unspecified)
- inhibition: 0% (inactive)

SMILES: Cc1[nH]c2ccc(Br)cc2c(=S)c1C/C=C/Cl
- inhibition: 0% (inactive)

SMILES: CC(=O)c1c(C)oc2c1cc(O)c1ccccc12
- inhibition: -5.41% (inactive)

SMILES: CC(=O)c1coc2c1cc(O)c1ccccc12
- inhibition: -0.78% (inactive)

SMILES: CCN(C(=O)CCN1C(=O)c2ccccc2S1(=O)=O)c1ccccc1
- inhibition: -2.22% (inactive)

SMILES: COc1ccc(C(=O)N2CCOC2CNC(=O)C(=O)NCc2ccc(C)cc2)cc1 (stereo unspecified)
- inhibition: 1.73% (inactive)

SMILES: CSc1nc(-c2ccccc2)nc(NC(=O)C(C)C)c1C(C)=O
- inhibition: -10.3% (inactive)

SMILES: O=C(NC1CC2CCCC(C1)N2S(=O)(=O)c1ccccc1)c1ccco1 (stereo unspecified)
- inhibition: 1.41% (inactive)

SMILES: CSCC[C@H](NC(=O)c1cccs1)c1nnc2ccccn12
- inhibition: 5.35% (inactive)

SMILES: CCOC(=O)c1c(C)oc2ccc(NS(=O)(=O)c3ccc(C(=O)O)cc3)cc12
- inhibition: 4.37% (inactive)

SMILES: Cc1oc2c(cc(NS(=O)(=O)c3ccc(F)cc3)c3ccccc32)c1C(=O)O
- inhibition: 11.6% (inactive)

SMILES: COc1ccc(S(=O)(=O)Nc2cc3c(C(C)=O)c(C)oc3c3ccccc23)cc1
- inhibition: -1.56% (inactive)

SMILES: CC(=O)c1c(C)oc2c1cc(NS(=O)(=O)c1ccc(C(=O)O)cc1)c1ccccc12
- inhibition: 15.7% (inactive)

SMILES: O=C(Cn1cnc2ccccc2c1=O)NCC(=O)N1CCN(Cc2ccc3c(c2)OCO3)CC1
- inhibition: -2.08% (inactive)

SMILES: Cc1cccc(NC(=O)Nc2cnccn2)c1
- inhibition: -2.65% (inactive)

SMILES: Cn1c(=O)c2c(ncn2CCC(=O)N/N=C/c2cccnc2)n(C)c1=O
- inhibition: 0.78% (inactive)

SMILES: CN1C(=O)N(c2ccc(Cl)cc2)C(C)(O)CC1(C)C (stereo unspecified)
- inhibition: -7.17% (inactive)

SMILES: Oc1cccc2cc3cccc(O)c3c(O)c12
- inhibition: -2.2% (inactive)

SMILES: COc1cc2cccc(OC)c(=O)c2c(O)c1OC
- inhibition: -2.72% (inactive)

SMILES: O=C(COC(=O)CCC(=O)c1cccs1)NCCc1ccccc1
- inhibition: 10.1% (inactive)

SMILES: Cc1cccc(NC(=O)c2cccc(NC(=O)c3ccco3)c2)c1
- inhibition: -3.49% (inactive)

SMILES: O=c1c2c(C(F)(F)F)cc(C(F)(F)F)nc2[nH]n1-c1ccccc1
- inhibition: 12% (inactive)

SMILES: Cc1cc(-c2ccccc2)nc2[nH]n(-c3ccccc3)c(=O)c12
- inhibition: 14.4% (inactive)

SMILES: COC(C(=O)Nc1ccccc1C(=O)N1CCOCC1)c1ccccc1 (stereo unspecified)
- inhibition: -4.55% (inactive)

SMILES: CN1C(=O)C(C)(C)c2cc(S(=O)(=O)NCc3ccc(Cl)cc3)ccc21
- inhibition: 0% (inactive)

SMILES: O=C(O)c1cc(=O)c2c(Cl)cc(Cl)cc2[nH]1
- inhibition: -1.47% (inactive)

SMILES: O=C(O)/C(=C\c1ccccc1)c1ccccc1
- inhibition: -3.95% (inactive)

SMILES: COc1ccc(C(=O)Nc2ccc3nc(N4CCOCC4)sc3c2)cc1OC
- inhibition: -1.84% (inactive)

SMILES: c1csc(-c2cc(N3CCCCC3)c3ccccc3n2)c1
- inhibition: -2.61% (inactive)

SMILES: O=c1c2ccccc2nc(/C=C/c2ccc([N+](=O)[O-])cc2)n1CCCO
- inhibition: -2.58% (inactive)

SMILES: Cc1cnc(=O)[nH]c1SCc1ccc([N+](=O)[O-])cc1
- inhibition: 9.19% (inactive)

SMILES: CCOC(=O)N1CCC(NC(=O)c2cc3sccc3n2CC)CC1
- inhibition: -4.86% (inactive)

SMILES: CCN(CC)c1ccc(/C=N/Nc2cccc(C)c2)c(O)c1
- inhibition: 7.27% (inactive)

SMILES: Oc1c(Br)cc(Br)cc1/C=N/Nc1ccc(Cl)nn1
- inhibition: 7.11% (inactive)

SMILES: Oc1ccc(/C=N/Nc2ccc(Cl)nn2)cc1O
- inhibition: 2.61% (inactive)

SMILES: Oc1cccc(/C=N/NC(=S)Nc2cccnc2)c1O
- inhibition: -2.88% (inactive)

SMILES: Oc1ccc(/C=N/NC(=S)Nc2cccnc2)c(O)c1
- inhibition: -3.64% (inactive)

SMILES: Cc1cccc(N/N=C/c2ccccc2O)c1
- inhibition: -8.43% (inactive)

SMILES: COc1ccc(CCC(=O)N2CCN(C3CCCCC3)CC2)cc1
- inhibition: -7.21% (inactive)

SMILES: CC(=O)N1CCN(Cc2nc3cc(NC(=O)c4ccccc4C)ccc3n2C)CC1
- inhibition: -0.69% (inactive)

SMILES: Cc1cc2ncn(C3CC(O)C(CO)O3)c2cc1C (stereo unspecified)
- inhibition: 2.33% (inactive)

SMILES: COc1ccc(-c2nn(-c3ccccc3)cc2/C=N/NC(=O)c2cccc(S(=O)(=O)Nc3ccccc3OC)c2)cc1
- inhibition: -3.64% (inactive)

SMILES: C=CCc1cccc2cc(C(=O)N3CCN(C(=O)c4ccccc4)CC3)c(=O)oc12
- inhibition: -4.98% (inactive)

SMILES: C[C@@H]1CN([C@@H](C)CO)S(=O)(=O)c2ccc(Br)cc2O[C@H]1CN(C)C(=O)c1ccncc1
- inhibition: -4.96% (inactive)

SMILES: CN(C)c1ccc(/C=N/NC(N)=S)cc1[N+](=O)[O-]
- inhibition: -11.3% (inactive)

SMILES: CC(C)CN(CC(C)C)c1ccc(/C=N/n2cnnc2)cc1[N+](=O)[O-]
- inhibition: -1.82% (inactive)

SMILES: COc1ccc(N2CCN(C(=O)c3ccccc3)CC2)c([N+](=O)[O-])c1
- inhibition: 0% (inactive)

SMILES: O=C1NC(=S)N/C1=C\c1cccc([N+](=O)[O-])c1
- inhibition: 2.76% (inactive)

SMILES: O=C1NC(=O)/C(=C\c2ccc(Oc3ccc([N+](=O)[O-])cn3)cc2)S1
- inhibition: 10.2% (inactive)

SMILES: O=C(c1ccc(N2CCOCC2)c([N+](=O)[O-])c1)N1CCN(c2ccccc2)CC1
- inhibition: -9.43% (inactive)

SMILES: O=C1c2ccccc2C(=O)N1/N=C/c1ccc(Oc2ccc([N+](=O)[O-])cn2)cc1
- inhibition: -2.91% (inactive)

SMILES: Cc1ccc(/C=C2\NC(=S)NC2=O)cc1[N+](=O)[O-]
- inhibition: 3.12% (inactive)
